SMILES strings stand for the structures.

Assay [1] addresses Ribosomal protein S6 kinase alpha-1 (Homo sapiens) (UniProt Q15418). The note with it: at 1 µM.
For assay [2] the target is unchanged. The settings on record: at 10 µM.
The target of assay [3] is Ribosomal protein S6 kinase alpha-3 (Homo sapiens) (UniProt P51812). The note with it: at 1 µM.
Assay [4] shares this target. The settings on record: at 10 µM.
Assay [5] addresses Ribosomal protein S6 kinase alpha-2 (Homo sapiens) (UniProt Q15349). The settings on record: at 1 µM.
For assay [6] the target is unchanged. The settings on record: at 10 µM.
For assay [7], the target named is Ribosomal protein S6 kinase alpha-6 (Homo sapiens) (UniProt Q9UK32). The note with it: at 1 µM.
For assay [8] the target is unchanged. The settings on record: at 10 µM.
Assay [9] has as its target Mitogen-activated protein kinase 14 (Homo sapiens) (UniProt Q16539). The note with it: at 1 µM.
The target is the same in assay [10]. The note with it: at 10 µM.

Mitogen-activated protein kinase 14 (Homo sapiens), sequence (Q16539 whole entry): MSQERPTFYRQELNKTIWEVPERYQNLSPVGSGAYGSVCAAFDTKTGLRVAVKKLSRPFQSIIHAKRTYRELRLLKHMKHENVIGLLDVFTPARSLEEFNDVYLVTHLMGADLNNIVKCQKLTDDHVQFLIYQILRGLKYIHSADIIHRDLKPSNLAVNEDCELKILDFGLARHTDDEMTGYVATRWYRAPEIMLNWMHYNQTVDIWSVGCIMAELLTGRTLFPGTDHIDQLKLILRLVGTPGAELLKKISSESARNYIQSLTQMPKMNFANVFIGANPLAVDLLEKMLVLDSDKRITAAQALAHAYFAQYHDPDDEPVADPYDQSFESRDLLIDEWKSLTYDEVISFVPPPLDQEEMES
Ribosomal protein S6 kinase alpha-2 (Homo sapiens), sequence (Q15349 whole entry): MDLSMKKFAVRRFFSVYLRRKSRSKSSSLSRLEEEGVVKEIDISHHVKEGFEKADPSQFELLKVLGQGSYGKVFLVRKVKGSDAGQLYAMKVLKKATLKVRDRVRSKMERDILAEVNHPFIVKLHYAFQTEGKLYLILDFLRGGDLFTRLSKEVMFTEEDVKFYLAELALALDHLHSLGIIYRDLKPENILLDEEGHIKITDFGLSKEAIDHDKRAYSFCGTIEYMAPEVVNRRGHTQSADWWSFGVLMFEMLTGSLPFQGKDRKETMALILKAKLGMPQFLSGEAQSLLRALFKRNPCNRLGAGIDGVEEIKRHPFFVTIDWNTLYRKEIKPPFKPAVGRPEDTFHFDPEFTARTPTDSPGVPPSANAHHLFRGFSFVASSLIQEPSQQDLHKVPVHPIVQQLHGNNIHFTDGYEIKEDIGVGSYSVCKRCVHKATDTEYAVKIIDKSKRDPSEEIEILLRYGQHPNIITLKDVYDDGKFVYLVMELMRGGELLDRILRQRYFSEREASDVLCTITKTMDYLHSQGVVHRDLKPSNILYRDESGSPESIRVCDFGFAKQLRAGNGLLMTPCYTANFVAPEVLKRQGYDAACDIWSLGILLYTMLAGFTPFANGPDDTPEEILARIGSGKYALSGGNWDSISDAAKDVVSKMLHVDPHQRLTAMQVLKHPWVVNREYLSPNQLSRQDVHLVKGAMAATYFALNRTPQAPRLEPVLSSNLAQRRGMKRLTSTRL
Ribosomal protein S6 kinase alpha-6 (Homo sapiens), sequence (Q9UK32 whole entry): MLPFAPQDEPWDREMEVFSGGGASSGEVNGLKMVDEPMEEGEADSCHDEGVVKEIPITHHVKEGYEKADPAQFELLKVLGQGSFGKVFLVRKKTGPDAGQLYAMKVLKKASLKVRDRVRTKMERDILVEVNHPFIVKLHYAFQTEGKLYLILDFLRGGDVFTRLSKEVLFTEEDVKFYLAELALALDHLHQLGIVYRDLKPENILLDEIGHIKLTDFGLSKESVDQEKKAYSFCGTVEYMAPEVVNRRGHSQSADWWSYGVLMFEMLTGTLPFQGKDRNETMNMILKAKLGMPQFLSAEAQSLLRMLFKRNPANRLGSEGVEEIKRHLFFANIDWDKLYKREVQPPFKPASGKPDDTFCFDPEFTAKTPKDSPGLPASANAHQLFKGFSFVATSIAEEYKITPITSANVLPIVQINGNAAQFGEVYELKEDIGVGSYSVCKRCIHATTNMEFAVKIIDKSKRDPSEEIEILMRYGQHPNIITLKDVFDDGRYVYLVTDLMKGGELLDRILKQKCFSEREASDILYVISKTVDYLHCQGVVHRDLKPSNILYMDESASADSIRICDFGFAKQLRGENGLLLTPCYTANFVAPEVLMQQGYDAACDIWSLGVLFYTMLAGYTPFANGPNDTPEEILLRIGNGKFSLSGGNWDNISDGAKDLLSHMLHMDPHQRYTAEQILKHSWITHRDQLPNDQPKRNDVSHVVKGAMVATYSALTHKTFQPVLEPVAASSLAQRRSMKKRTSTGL
Ribosomal protein S6 kinase alpha-1 (Homo sapiens), sequence (Q15418 whole entry): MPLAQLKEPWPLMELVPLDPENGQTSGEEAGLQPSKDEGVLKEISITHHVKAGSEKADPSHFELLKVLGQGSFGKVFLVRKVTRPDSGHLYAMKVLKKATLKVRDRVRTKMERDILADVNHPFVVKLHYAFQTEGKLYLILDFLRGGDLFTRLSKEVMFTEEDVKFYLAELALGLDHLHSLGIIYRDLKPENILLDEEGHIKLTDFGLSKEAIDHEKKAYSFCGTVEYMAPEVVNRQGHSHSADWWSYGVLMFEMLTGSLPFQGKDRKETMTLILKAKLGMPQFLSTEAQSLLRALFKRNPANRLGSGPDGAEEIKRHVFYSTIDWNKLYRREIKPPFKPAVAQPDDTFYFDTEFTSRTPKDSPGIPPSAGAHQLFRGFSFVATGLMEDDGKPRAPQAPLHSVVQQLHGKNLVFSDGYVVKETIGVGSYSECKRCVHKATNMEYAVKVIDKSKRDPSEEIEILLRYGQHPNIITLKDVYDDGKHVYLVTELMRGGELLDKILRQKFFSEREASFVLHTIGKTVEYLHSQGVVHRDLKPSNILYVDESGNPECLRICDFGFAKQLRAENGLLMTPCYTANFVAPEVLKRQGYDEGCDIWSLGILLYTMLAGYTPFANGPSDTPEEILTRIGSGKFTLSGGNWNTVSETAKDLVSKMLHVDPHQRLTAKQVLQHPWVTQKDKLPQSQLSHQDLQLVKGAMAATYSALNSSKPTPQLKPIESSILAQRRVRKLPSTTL
Ribosomal protein S6 kinase alpha-3 (Homo sapiens), sequence (P51812 whole entry): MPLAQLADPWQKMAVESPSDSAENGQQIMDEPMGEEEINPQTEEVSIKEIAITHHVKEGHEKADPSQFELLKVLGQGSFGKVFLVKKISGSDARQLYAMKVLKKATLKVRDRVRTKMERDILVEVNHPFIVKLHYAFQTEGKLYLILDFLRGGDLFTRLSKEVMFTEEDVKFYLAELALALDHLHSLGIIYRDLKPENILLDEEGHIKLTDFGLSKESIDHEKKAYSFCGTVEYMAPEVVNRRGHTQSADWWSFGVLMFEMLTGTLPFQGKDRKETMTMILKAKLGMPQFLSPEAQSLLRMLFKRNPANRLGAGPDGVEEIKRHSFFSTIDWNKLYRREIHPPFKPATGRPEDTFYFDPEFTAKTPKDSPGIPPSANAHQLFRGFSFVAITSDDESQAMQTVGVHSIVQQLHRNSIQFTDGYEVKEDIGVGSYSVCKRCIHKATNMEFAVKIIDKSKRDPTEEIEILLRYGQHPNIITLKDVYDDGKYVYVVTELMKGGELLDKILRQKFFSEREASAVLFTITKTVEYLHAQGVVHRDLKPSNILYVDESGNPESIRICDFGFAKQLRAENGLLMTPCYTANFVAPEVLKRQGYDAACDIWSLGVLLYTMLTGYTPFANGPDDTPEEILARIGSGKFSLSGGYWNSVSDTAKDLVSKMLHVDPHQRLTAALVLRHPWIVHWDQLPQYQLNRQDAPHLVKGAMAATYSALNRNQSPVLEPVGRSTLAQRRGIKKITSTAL

On to `CC(C)c1nn(-c2c(Cl)cccc2Cl)c2nc(Cc3ccc(OCCO)cc3)[nH]c(=O)c12`, for which the residual activity was 105% in assay [1]; 56% in assay [2]; 46% in assay [3]; 29% in [4]; 88% in assay [5]; 47% in assay [6]. Further, the residual activity in [7] came to 71%; in assay [8] it was 49%; in [9], 92%; in assay [10], 82%.
Consider `COc1ccc(COc2ccc(Cc3cnc(N)nc3N)cc2OC)cc1`, for which the residual activity in [1] was 131%; in assay [2], 109%; in [3], 64%; in assay [4], 64%; in assay [6], 71%; in assay [7], 110%. Moreover, the residual activity in [8] worked out at 116%; in [10] it was 99%.
For `O=S(=O)(NCCNC/C=C/c1ccc(Br)cc1)c1cccc2cnccc12`, the residual activity in assay [1] was 53%; in assay [2], 24%; in assay [3] it was 26%; in assay [4], 6%; in [5], 70%; in assay [6], 13%. Besides, the residual activity amounted to 18% in [7] and 9% in assay [8].
On to `O=C1NC(=O)C(c2cn(CCCn3ccnc3)c3ccccc23)=C1Nc1ccccc1`, for which the residual activity is 8% in assay [1]; 1% in [2]; 3% in [3]; 1% in [4]; 0% in assay [5]; -1% in assay [6]. The residual activity in assay [7] worked out at 5%; in assay [8], 2%; in assay [9], 62%; in assay [10] it was 78%.
With `O=c1cc(N2CCNCC2)oc2c(-c3ccccc3)cccc12`, the residual activity stood at 124% in assay [1]; 96% in assay [2]; 51% in [3]; 36% in [4]; 104% in assay [6]; 89% in assay [8]. For the same compound, the values for the residual activity in assay [9] and in assay [10] were 101% and 98%, respectively.
With `Nc1n[nH]c2nc3ccccc3nc12`, the residual activity stood at 118% in assay [1]; 87% in [2]; 65% in [3]; 54% in [4]; 93% in [5]; 77% in assay [6]. The residual activity in assay [7] is 83%; in assay [8], 71%; in [9], 90%; in assay [10] it was 97%.
`O=C1C(Cl)=C(N2C(=O)CCC2=O)C(=O)c2ccccc21`: the residual activity in assay [1] came out at 120%; in [2] it was 131%; in assay [3] it was 73%; in assay [4], 75%; in assay [7], 92%; in assay [8] it was 99%. Further, the residual activity was determined as 86% in assay [9] and 92% in assay [10].
On to `COc1cc2ncnc(Nc3cccc(Cl)c3)c2cc1OC`, for which the residual activity came to 102% in assay [3]; 59% in assay [4]; 87% in [5]; 47% in assay [6]; 123% in assay [7]; 64% in assay [8]. The residual activity in assay [9] was 56%; in [10], 25%.
As to `O=c1c(-c2ccc(F)cc2)c(-c2ccncc2)[nH]n1-c1ccc(Cl)cc1`, the residual activity in assay [9] is 3%; in [10], 0%.
With `O=C1Cc2c([nH]c3ccc(Br)cc23)-c2ccccc2N1`, the residual activity in assay [1] was determined as 78%; in assay [2] it was 77%; in [5] it was 12%; in [6], 9%.
As for `NC(=O)c1cccc(-c2cc(Nc3ccc(OC(F)(F)F)cc3)ncn2)c1`, the residual activity in [2] was 94%; in [3], 57%; in assay [4], 40%.
On to `CC(C)(C)c1nc2c3ccc(F)cc3c3c(=O)[nH]ccc3c2[nH]1`, for which the residual activity in assay [1] worked out at 65%; in [2] it was 55%; in [5] it was 25%; in [6], 7%; in [7], 42%; in assay [8], 37%. For the same compound, the residual activity in [9] came to 73%; in [10] it was 69%.
`COc1cc2nccc(Oc3ccc(NC(=S)NC(=O)c4ccccc4C)cc3)c2cc1OC`: the residual activity was determined as 96% in [1]; 81% in [2]; 70% in [3]; 19% in [4]; 88% in assay [7]; 123% in assay [8]. Moreover, the results for the residual activity in assay [9] and in assay [10] were 82% and 68%, respectively.
On to `O=C(Nc1nc2ccccc2n1CCN1CCOCC1)c1cccc([N+](=O)[O-])c1`, for which the residual activity in [3] stood at 104%; in assay [4], 83%; in assay [7], 108%; in [8] it was 80%.
For the compound `O=c1cc(N2CCOCC2)oc2c(-c3ccccc3)cccc12`, the residual activity in [1] was determined as 138%; in assay [3] it was 69%; in assay [4], 55%.
As for `N#Cc1c(NC(=O)c2cccc3ccccc23)sc2c1CCCC2`, the residual activity was 94% in assay [2]; 49% in [3]; 51% in assay [4]; 92% in assay [7]; 90% in [8].
Turning to `NCCNc1ncc(C(N)=O)c(Nc2cccc(C(F)(F)F)c2)n1`, the residual activity in assay [1] was 116%; in assay [2] it was 59%; in assay [4], 35%; in [5], 82%; in assay [6], 29%.
With `Fc1ccc(-c2nc3n(c2-c2ccncc2)CCS3)cc1`, the residual activity in assay [1] turned out to be 73%; in assay [2], 81%; in assay [3], 64%; in [4], 52%; in assay [8], 92%; in assay [9], 16%. Also, in assay [10], the residual activity was determined as 3%.
In the case of `NC(=O)c1ccc(-c2nc(-c3ccc4c(c3)OCCO4)c(-c3ccccn3)[nH]2)cc1`, the residual activity in assay [3] stood at 56%; in assay [4], 53%; in assay [7] it was 90%; in assay [9], 77%; in [10], 37%.
With `N#C/C(=C1/Nc2ccccc2S1)c1ccnc(NCCc2cccnc2)n1`, the residual activity in assay [7] is 63%; in assay [8], 63%; in assay [9], 76%; in assay [10], 41%.
Regarding `O=S(=O)(c1cccc2cnccc12)N1CCCNCC1`, the residual activity was determined as 84% in assay [1], 47% in [2], 85% in assay [7] and 49% in assay [8].
Consider `CCOC(=O)c1c(C)[nH]c(/C=C2\C(=O)Nc3ccccc32)c1C`, for which the residual activity in assay [3] was 88%; in assay [4], 75%; in [5], 72%; in [6], 77%; in assay [7], 88%; in [8] it was 90%.
`O=C1Cc2c([nH]c3ccc([N+](=O)[O-])cc23)-c2ccccc2N1`: the residual activity in [3] is 56%; in assay [4] it was 34%; in assay [5], 38%; in assay [6], 22%; in assay [7], 64%; in assay [8], 38%.
Consider `Nc1ncnc2c1cnn2-c1ccccc1`, for which the residual activity came out at 88% in assay [2], 84% in assay [6] and 83% in assay [9].
Take `CCOc1nc(NC(=O)Cc2cc(OC)ccc2OC)cc(N)c1C#N`: in assay [6], the residual activity came out at 71%.
Take `CCCCc1c(-c2ccc(O)cc2)[nH]c2nccnc12`: the residual activity came to 42% in assay [3]; 29% in assay [4]; 68% in assay [5]; 44% in assay [6]; 86% in assay [7]; 84% in assay [8]. Besides, the residual activity in [9] amounted to 100%; in assay [10] it was 88%.
Take `CC(C)N(CCC(=O)c1ccc2ccccc2c1)Cc1ccccc1`: the residual activity in assay [3] was found to be 54%; in assay [4], 52%; in assay [9] it was 81%; in assay [10] it was 79%.
Take `O=C(O)/C=C/c1cc(Br)c(Br)c(Br)c1Br`: the residual activity in assay [1] worked out at 110%; in assay [2] it was 89%; in assay [3], 59%; in assay [4], 43%; in [9] it was 77%; in [10] it was 90%.
For `O=C(c1ccccc1)c1ccc(N2CCOCC2)cc1O`, the residual activity in assay [1] was found to be 96%; in assay [2], 85%; in assay [3], 45%; in assay [4], 38%; in assay [8], 130%; in assay [9], 79%. In assay [10], the residual activity was determined as 83%.
Turning to `COc1ccc(-c2cnc3c(-c4ccsc4)cnn3c2)cc1`, the residual activity in assay [3] was found to be 67%; in assay [4], 51%; in assay [7], 100%; in assay [8], 136%; in assay [9] it was 81%.
Take `Nc1nccc(-c2c(-c3ccc(F)cc3)ncn2C2CCNCC2)n1`: the residual activity stood at 54% in assay [3]; 36% in [4]; 83% in assay [5]; 50% in assay [6]; 70% in assay [8].
For `CCN1/C(=C/C(C)=O)Sc2ccc(OC)cc21`, the residual activity worked out at 77% in assay [5] and 57% in assay [6].
For the compound `CC(C)[C@H](CO)Nc1nc(Nc2cc(N)cc(Cl)c2)c2ncn(C(C)C)c2n1`, the residual activity in [1] was determined as 32%; in [2], 6%; in [7], 18%; in assay [8], 6%; in [10], 95%.
For `CN([C@@H](Cc1ccc(OS(=O)(=O)c2cccc3cnccc23)cc1)C(=O)N1CCN(c2ccccc2)CC1)S(=O)(=O)c1cccc2cnccc12`, the residual activity in [5] and in [6] was 99% in each case.
On to `O=C(NC(NC(=S)Nc1ccc(F)c([N+](=O)[O-])c1)C(Cl)(Cl)Cl)C(c1ccccc1)c1ccccc1` (stereo unspecified), for which the values for the residual activity in [7] and in assay [8] were 80% and 94%, respectively.
Regarding `COc1ccc(Cl)cc1NC(=O)Nc1cc(C)nc2ccccc12`, the residual activity in assay [9] was 82%; in [10], 91%.
With `Cn1sc(=O)n(Cc2ccccc2)c1=O`, the residual activity in assay [3] was determined as 49%; in [4], 65%; in assay [5], 99%; in assay [6], 97%; in assay [7], 95%; in assay [8], 93%. The residual activity in [9] and in [10] was 87% throughout.
For the compound `N#C/C(=C\c1ccc(O)c(O)c1)C(=O)NCc1ccccc1`, the residual activity was 102% in assay [2]; 67% in assay [3]; 45% in assay [4]; 122% in [5]; 72% in assay [9]; 102% in [10].
For the compound `O=C1Nc2ccccc2/C1=C\c1c(Cl)[nH]c2ccccc12`, the residual activity in [3] stood at 60%; in assay [4], 25%; in assay [6], 44%; in assay [7], 51%; in assay [8], 33%; in assay [10] it was 45%.

The values above are taken from ChEMBL document CHEMBL2218924, “A broad activity screen in support of a chemogenomic map for kinase signalling research and drug discovery” (Biochem J, 2013).
